Jurkat viability = reduces viability or proliferation of Jurkat cells | hit rate 1.2% among 56,000 | inhibition, % at 4 µM | AID 463 | Jurkat E6.1 viability, ATP luminescence, 48 h;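 active = inhibition above the mean inhibition of all tested compounds plus 3 SD, cut at about 28% in these data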
Hsp90 inh = displaces geldanamycin probe from tumor Hsp90. P07900. NCI-N417 lysate Hsp90, Cy3B-geldanamycin FP displacement. inhibition, % at 30 µM. hit rate 0.35% among 64,000;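 active = inhibition above 50%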;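 also: 0% = tracer plus lysate wells and 100% = tracer alone without lysate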
PKA inh = inhibitors of human protein kinase A; inhibition, % at 6 µM; PKA Kemptide phosphorylation, Kinase-Glo ATP luminescence; hit rate 0.1% among 65,000; P17612;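 active = inhibition above the screen-wide mean inhibition plus 3 SD, cut at about 21% in these data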
ROCK2 blocker = ROCK2 (human) kinase inhibition; O75116; purified ROCK2, Kinase-Glo ATP depletion luminescence; inhibition, % at 6 µM; hit rate 0.35% among 60,000; AID 604;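 active = inhibition above the screen-wide mean inhibition plus 3 SD, cut at about 18% in these data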;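 also: plate controls were DMSO wells for no effect and Y-27632 control wells after no-enzyme background subtraction for full effect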
Target sequence (O75116 whole entry, looked up): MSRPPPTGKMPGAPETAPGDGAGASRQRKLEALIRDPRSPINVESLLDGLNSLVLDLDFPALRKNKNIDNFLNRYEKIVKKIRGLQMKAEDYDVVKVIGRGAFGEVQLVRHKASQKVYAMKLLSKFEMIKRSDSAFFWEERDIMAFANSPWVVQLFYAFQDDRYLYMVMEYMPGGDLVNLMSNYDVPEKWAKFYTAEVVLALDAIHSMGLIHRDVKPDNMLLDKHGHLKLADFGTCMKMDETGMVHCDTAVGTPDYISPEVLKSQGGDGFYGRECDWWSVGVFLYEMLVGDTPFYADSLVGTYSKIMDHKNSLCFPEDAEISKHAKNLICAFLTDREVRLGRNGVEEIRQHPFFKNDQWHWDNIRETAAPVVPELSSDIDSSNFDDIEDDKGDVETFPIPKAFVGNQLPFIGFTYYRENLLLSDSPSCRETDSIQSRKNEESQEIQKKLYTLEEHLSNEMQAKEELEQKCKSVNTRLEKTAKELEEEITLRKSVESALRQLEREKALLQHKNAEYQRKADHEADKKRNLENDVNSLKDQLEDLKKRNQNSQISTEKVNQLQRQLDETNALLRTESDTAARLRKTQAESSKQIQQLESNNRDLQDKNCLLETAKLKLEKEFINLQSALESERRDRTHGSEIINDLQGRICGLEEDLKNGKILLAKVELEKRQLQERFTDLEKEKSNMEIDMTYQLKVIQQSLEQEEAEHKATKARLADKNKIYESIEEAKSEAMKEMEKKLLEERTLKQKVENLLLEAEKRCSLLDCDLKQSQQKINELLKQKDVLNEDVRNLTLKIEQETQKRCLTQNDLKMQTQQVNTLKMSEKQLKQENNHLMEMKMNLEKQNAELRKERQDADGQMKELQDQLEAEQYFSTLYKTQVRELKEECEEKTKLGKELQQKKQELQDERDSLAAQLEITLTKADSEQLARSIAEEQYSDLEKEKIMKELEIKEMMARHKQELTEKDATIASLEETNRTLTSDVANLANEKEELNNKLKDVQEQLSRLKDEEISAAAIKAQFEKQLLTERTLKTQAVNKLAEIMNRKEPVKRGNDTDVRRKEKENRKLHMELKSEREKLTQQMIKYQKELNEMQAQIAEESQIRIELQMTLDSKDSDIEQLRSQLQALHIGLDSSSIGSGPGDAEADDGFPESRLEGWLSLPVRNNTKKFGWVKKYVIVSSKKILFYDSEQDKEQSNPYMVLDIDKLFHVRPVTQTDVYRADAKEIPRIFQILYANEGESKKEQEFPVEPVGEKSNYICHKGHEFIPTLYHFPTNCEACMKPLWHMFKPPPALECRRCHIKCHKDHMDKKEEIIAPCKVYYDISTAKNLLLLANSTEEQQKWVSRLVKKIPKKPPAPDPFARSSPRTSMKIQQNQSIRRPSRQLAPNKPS
JNK3 blocker = JNK3 (human) kinase inhibition; AID 746; hit rate 0.61% among 60,000; purified JNK3 kinase activity, HTS; inhibition, % at 8 µM; in the data active = inhibition above about 17%;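 also: 0% = DMSO and 100% = reference inhibitor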
An asterisk follows results filed as active; . = no result given. Rows were chosen to be rich in hits. Some 1.9% of all compounds tested hit in one or more screens of this group.

SMILES	Jurkat viability	Hsp90 inh	PKA inh	ROCK2 blocker	JNK3 blocker
CCCCCCCCCCCCCCCCOCC(COCC(F)(F)F)OP(=O)(O)OCO (stereo not given)	.	-3	.	.	.
COc1cc(Cn2c(-c3nonc3N)nc3ccccc32)ccc1C	31*	1	-4	-2	-5
COc1ccc(N2CCN(c3ncnc4nc[nH]c34)CC2)cc1	6	3	16	24*	-3
CCOC(=O)c1cnc2ccc(OCC)cc2c1N1CCN(C)CC1	2	-2	1	3	8
C[C@@H](Oc1ccc(Oc2cnc3ccc(Cl)cc3n2)cc1)C(=O)O	.	3	.	.	.
CC(C)Oc1cc(O)c2c(=O)c(-c3ccc(O)cc3)coc2c1	99*	-5	8	7	-1
COc1cc(/C=N\n2nnnc2N)ccc1OCc1ccc(F)cc1	-3	-3	4	18*	1
CC(=O)Oc1ccc(Oc2ccc(-c3noc(C)n3)cc2)cc1	34*	-7	-7	-6	-7
Cc1ccc(CNc2ccc(O)cc2)cc1	5	56*	-8	1	-11
Cc1ccccc1-n1ncc2c(SCC(=O)NCc3cccs3)ncnc21	40*	-2	8	2	-1
O=C1NC(=O)c2c(NC(=O)C3CCCO3)cccc21 (stereo not given)	0	-1	12	8	21*
CCCOc1ccccc1C1CC(=O)NC2=C1C(=O)CCC2 (stereo not given)	95*	-1	6	3	-1
NC(=O)c1sc2nc3c(c(-c4ccco4)c2c1N)CCC3	0	-7	9	35*	8
COC(=O)c1ccc2c(c1)SC1=C(CCCC1=O)N2	0	85*	0	1	-25
CCCOc1ccccc1C1CC(=O)Nc2cc3c(cc21)OCCO3 (stereo not given)	98*	-1	4	-6	-2
O=C(NCc1ccccc1F)C1CCCN(C(=O)NC2CCCCC2)C1 (stereo not given)	0	1	10	6	5
Cc1ccccc1/C=C/C1=NCCN1	.	-1	.	.	.
S=c1[nH]ncc2ccccc12	1	-1	10	8	0
Cc1cc2ncn(C(=O)c3c(-c4ccccc4Cl)noc3C)c2cc1C	1	2	7	8	3
O=C(NCC(c1cccnc1)N1CCN(c2ccccc2)CC1)c1ccco1 (stereo not given)	-1	-5	15	7	8
Cc1ccc(NCN2C(=O)C3C4C=CC(C4)C3C2=O)cc1 (stereo not given)	-3	-3	6	4	5
O=C(c1ccccc1)c1nc[nH]c1C(=O)Nc1ccccn1	1	-5	4	10	18*
CCOC(=O)c1[nH]cnc1C(=O)Nc1ccccn1	0	-2	-1	4	10
COc1ccc(Cl)cc1S(=O)(=O)n1cnc2ccccc21	53*	2	2	1	-8
CCOC(=O)C1CCN(C(c2cccnc2)c2c(NC(=O)c3ccco3)sc(C)c2C)CC1 (stereo not given)	34*	-2	13	1	-2
SMILES	Jurkat viability	Hsp90 inh	PKA inh	ROCK2 blocker	JNK3 blocker
CC1C(=O)N(C)C(=O)c2nc[nH]c21 (stereo not given)	.	0	.	.	.
O=C(c1ccccc1)N1CCCC(C(=O)N2CCCCCC2)C1 (stereo not given)	-6	1	8	0	-1
CCOc1ccc(S(=O)(=O)Nc2cc(OC)ccc2OC)cc1	96*	2	2	3	-2
O=C(Nc1cccc2cccnc12)c1sc2cc(Cl)ccc2c1Cl	.	-2	.	.	.
CCOc1ccc(Cl)cc1S(=O)(=O)n1cnc2ccccc21	51*	0	-3	-5	-7
COc1ccc(OC)c(NS(=O)(=O)c2ccc(SC)cc2)c1	78*	2	-1	-4	-3
O=C1CC(c2cccnc2)c2cc3c(cc2N1)OCCO3 (stereo not given)	-5	2	-6	-1	5
O=C1c2ccccc2-c2nccnc21	5	-5	11	6	6
CCOC(=O)c1cnc2ccc(Cl)cc2c1N1CCN(C)CC1	5	-11	4	5	32*
O=C(CSc1nc2c(sc3ccccc32)c(=O)n1CCO)NCC1CCCO1 (stereo not given)	-3	-1	15	7	2
O=C(Nc1ccn(-c2ccccc2)n1)c1ccc(S(=O)(=O)N2CCCCCC2)cc1	34*	-3	5	5	-3
CCOC(=O)c1sc(NC(=O)CSc2nnc(-c3ccc(OC)cc3)n2CCOC)nc1C	4	85*	-2	6	1
COC(=O)c1ccc(COc2ncnc3c(Cl)cc(Cl)cc23)o1	3	-1	5	-1	1
Cc1nn(CC(=O)Nc2ccccc2)c(=O)c2ccccc12	3	-6	0	1	-2
CCCCOc1ccccc1C1CC(=O)NC2=C1C(=O)CCC2 (stereo not given)	74*	0	1	1	-5
CCCNC(=O)c1ccc2c(c1)ncn2-c1ccccc1OC	-5	-1	7	7	4
O=C(c1cccc2c1-c1ccccc1/C2=N/O)N1CCCCC1	10	-4	4	8	26*
Cn1nnnc1SCc1ccc(C(=O)Nc2nccs2)cc1	-6	-7	1	-12	20*
Cc1ccc(-c2nnn(CC(=O)N3CCN(c4ccccc4)CC3)n2)o1	2	0	13	2	-2
Brc1ccc([C@H]2CN3CCSC3=N2)cc1	.	3	.	.	.
COc1ccc(S(=O)(=O)Nc2ccc3c(c2)OCO3)cc1C(=O)O	-6	-3	7	4	-7
CCCCCCc1ccc(-c2ncc(N)cn2)cc1	51*	-2	12	4	-1
CC1Cc2cc(-c3csc(NC(=O)Cc4cccs4)n3)ccc2N1S(C)(=O)=O (stereo not given)	74*	-5	3	-2	5
Cc1onc(-c2ccccc2)c1C(=O)Nc1sc2c(c1C#N)CCC2	49*	.	10	3	-4
O=c1ccccn1Cc1ccccc1F	0	0	3	0	-4
SMILES	Jurkat viability	Hsp90 inh	PKA inh	ROCK2 blocker	JNK3 blocker
CCc1nnc(NC(=O)CSc2nnc(-c3ccccc3O)n2-c2ccc(C)cc2C)s1	80*	-2	7	2	0
COc1ccc(/C=N/n2c(SC)nnc2-c2ccccc2)cc1C	3	-3	9	4	-9
O=C(Nc1nc2c(s1)CCCC2)c1cccs1	15	-1	-9	-12	4
O=C(CSc1ncc(-c2ccc(F)cc2)[nH]1)Nc1cccc(O)c1	-3	-1	9	25*	-1
CC(=O)c1cc(C#N)c(SCCC(C)C)nc1C	-4	-4	-5	2	-2
NC(=S)c1ccc[n+]([C@@H]2O[C@@H](COP(=O)([O-])OP(=O)(O)OC[C@H]3O[C@@H](n4cnc5c(N)ncnc54)C(OP(=O)(O)O)[C@H]3O)C(O)C2O)c1 (stereo not given in full)	.	0	.	.	.
CCC(=O)Nc1cccc(-c2nc3ccccc3c(=O)o2)c1	-1	-7	2	4	15
Cc1nc2ccc(S(=O)(=O)Nc3ccccc3C)cc2s1	30*	-8	5	2	7
O=C(c1cccc(F)c1)N1CCN(c2cccc(Cl)c2)CC1	80*	-3	6	7	-6
CCOc1cc(C)c(Cl)cc1S(=O)(=O)n1cnc2ccccc21	3	0	2	7	-5

Screening results (PubChem BioAssay)
